The results in this text go back to PubChem BioAssay (NCATS).

Values joined by “and” are separate entries in the source; they are usually repeats but may differ in a detail not shown here. Equal values may be shown once. Records with an inconclusive call do not appear. A structure can be active in one record and inactive in another. Active and inactive are the calls of the source. Unless noted, calls come from the whole dose curve; as a rule, active = well fitted curve in the direction sought with a large enough effect; inconclusive = small, poorly fitted or top-dose-only effect, or another doubt; inactive = no such curve, though single readings can be large; an effect the other way counts as inactive or inconclusive.

One assay deals with MKL-2. Nature of the assay: qHTS assay to identify novel small-molecules to repurpose for Merkel cell carcinoma treatment (AID 1296009). Note: nearly all actives have a fitted effect of over 60% in size. Note: potency is the fitted concentration of half-maximal effect. Particulars: MCC and control cell lines, CellTiter-Glo viability, 72 h; series mostly up to 46 µM. Put shortly: (§1)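 Cell viability, measured as CellTiter-Glo luminescence, was normalized between DMSO and no-cell wells. The cells had been exposed to 8- or 11-point compound dilutions for 72 hr at 37 degree celsius.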

The subject of a further assay is WaGa. The description is as above. The settings on record: MCC and control cell lines, CellTiter-Glo viability, 72 h; series mostly up to 46 µM. Put shortly:
as §1

A further assay deals with HeLa. Nature of the assay: Primary qHTS to identify gynecologic anti-cancer compounds using libraries of approved drugs and bioactive compounds (AID 1345084). Note: nearly all actives have a fitted effect of over 55% in size. Note: potency is the fitted concentration of half-maximal effect. Particulars: Gynecologic cancer cell panel viability, ATPlite luminescence, 48 h; series mostly up to 57.5 µM. Put shortly:
(§2)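 In this quantitative HTS, cell killing is estimated from loss of ATP-dependent luciferase light. Cells see five compound concentrations over a 48 h exposure.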

The next assay relates to Hek293T. The assay is described as above. The settings on record: Gynecologic cancer cell panel viability, ATPlite luminescence, 48 h, control line for the selectivity index; series mostly up to 57.5 µM. Put shortly:
as §2

The next assay deals with JEG-3. Described as above. The settings on record: Gynecologic cancer cell panel viability, ATPlite luminescence, 48 h; series mostly up to 57.5 µM. Put shortly: as §2
A further assay concerns OV90. The assay is described as above. The settings on record: Gynecologic cancer cell panel viability, ATPlite luminescence, 48 h; series mostly up to 57.5 µM. Put shortly: as §2
A further assay deals with SKOV3. The description is as above. Particulars: Gynecologic cancer cell panel viability, ATPlite luminescence, 48 h; series mostly up to 57.5 µM. Put shortly: as §2
The next assay concerns Tov-21-G. The assay is described as above. Particulars: Gynecologic cancer cell panel viability, ATPlite luminescence, 48 h; series mostly up to 57.5 µM. Put shortly: as §2
For another assay, the system named is Tov112D. The assay is described as above. Particulars: Gynecologic cancer cell panel viability, ATPlite luminescence, 48 h; series mostly up to 57.5 µM. Put shortly: as §2
Assay [1] can be described thus: Drug repurposing screens with cells derived from glioblastoma tumor samples (AID 1345199). For activity, negative = cell killing: % is set by controls: 0 for no effect and ±100 for the full control effect. Note: nearly all actives have a fitted effect of over 40% in size. Note: potency is the fitted concentration of half-maximal effect. The settings on record: GBM patient neurospheres viability, ATP luminescence, 48 h. Put shortly:
(§3)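 Primary testing used CD133+ neurospheres from four GBM patients, seven concentrations, 48 h exposure and ATP-based viability; confirmation added three slower-growing patient lines.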

The next assay deals with C33A. As to the kind of experiment: Primary qHTS to identify gynecologic anti-cancer compounds using libraries of approved drugs and bioactive compounds (AID 1345084). Note: nearly all actives have a fitted effect of over 55% in size. Note: potency is the fitted concentration of half-maximal effect. Particulars: Gynecologic cancer cell panel viability, ATPlite luminescence, 48 h; series mostly up to 57.5 µM. Put shortly:
as §2

A further assay concerns CAOV3. Described as above. The settings on record: Gynecologic cancer cell panel viability, ATPlite luminescence, 48 h; series mostly up to 57.5 µM. Put shortly: as §2
Another assay deals with CASKI. The assay is described as above. The settings on record: Gynecologic cancer cell panel viability, ATPlite luminescence, 48 h; series mostly up to 57.5 µM. Put shortly: as §2
The next assay has as its system Es-2. Described as above. The settings on record: Gynecologic cancer cell panel viability, ATPlite luminescence, 48 h; series mostly up to 57.5 µM. Put shortly:
as §2

The test system of a further assay is astro. As to the kind of experiment: Drug repurposing screens with cells derived from glioblastoma tumor samples (AID 1345199). For activity, negative = cell killing: % is set by controls: 0 for no effect and ±100 for the full control effect. Note: nearly all actives have a fitted effect of over 40% in size. Note: potency is the fitted concentration of half-maximal effect. The settings on record: viability, ATP luminescence, 48 h; series mostly up to 45.9 µM. Put shortly: as §3
For assay [2], the target named is Nuclear receptor subfamily 1 group I member 2 (Rattus norvegicus) (UniProt Q9R1A7). Nature of the assay: qHTS assay for small molecule activators of the rat pregnane X receptor (rPXR) signaling pathway (AID 651751; call rule not given here; note: 0% is about no effect). Particulars: rPXR reporter cells, luciferase (One-Glo), 24 h.
Another assay relates to UISO. As to the kind of experiment: qHTS assay to identify novel small-molecules to repurpose for Merkel cell carcinoma treatment (AID 1296009). Note: nearly all actives have a fitted effect of over 60% in size. Note: potency is the fitted concentration of half-maximal effect. The settings on record: MCC and control cell lines, CellTiter-Glo viability, 72 h; series mostly up to 46 µM. Put shortly:
as §1

A further assay has as its system PA-1. Nature of the assay: Primary qHTS to identify gynecologic anti-cancer compounds using libraries of approved drugs and bioactive compounds (AID 1345084). Note: nearly all actives have a fitted effect of over 55% in size. Note: potency is the fitted concentration of half-maximal effect. Particulars: Gynecologic cancer cell panel viability, ATPlite luminescence, 48 h; series mostly up to 57.5 µM. Put shortly: as §2
Where [3] appears, read: at 46.1 µM (top of the series), tumour line C.
Setting [4] is: at 45.9 µM (top of the series), tumour line B.
The mark [5] stands for this setting: at 45.9 µM (top of the series), tumour line D.
Where [6] appears, read: at 46 µM (top of the series), tumour line A.

Chain of Nuclear receptor subfamily 1 group I member 2 (Rattus norvegicus) (Q9R1A7 whole entry, looked up): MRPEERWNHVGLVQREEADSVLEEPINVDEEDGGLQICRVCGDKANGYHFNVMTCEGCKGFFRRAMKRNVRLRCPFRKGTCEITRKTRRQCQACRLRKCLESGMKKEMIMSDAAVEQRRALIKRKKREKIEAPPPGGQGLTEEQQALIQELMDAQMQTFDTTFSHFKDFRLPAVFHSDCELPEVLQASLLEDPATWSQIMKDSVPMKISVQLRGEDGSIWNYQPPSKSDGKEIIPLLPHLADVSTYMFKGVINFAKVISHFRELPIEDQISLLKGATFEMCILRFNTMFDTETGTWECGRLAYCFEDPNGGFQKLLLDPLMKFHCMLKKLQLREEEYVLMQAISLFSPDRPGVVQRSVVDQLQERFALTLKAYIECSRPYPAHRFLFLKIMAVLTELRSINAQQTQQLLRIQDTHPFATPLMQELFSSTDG

As for `CNCCCC12CCC(c3ccccc31)c1ccccc12`, the Potency with MKL-2 is 23.5 µM (active); in the assay on WaGa, 29.9 µM (active) and inactive; with OV90 it was 17.8 µM (active); with SKOV3, 11.2 µM (active); in [1] (tumour line A) it was 7.94 µM (active); in assay [1] (tumour line B), 17.8 µM (active). For the same molecule, the Potency in assay [1] (tumour line D) was 22.4 µM (active). The Potency result in the assay with HeLa, with Hek293T, in the assay on JEG-3, with Tov-21-G and in the assay with Tov112D was “inactive” throughout. Further, the activity, negative = cell killing in assay [1] (setting [3]) is 31.2% (inactive).

For `CC(C)NCC(O)c1ccc(O)c(O)c1` (stereo unspecified), the Potency in the assay on MKL-2 was 7.43 µM (active) and 18.8 µM (active); in the assay on WaGa, 3.32 µM (active) and 18.8 µM (active). Besides, the Potency entry with C33A, in the assay on CAOV3, with CASKI, in the assay with Es-2, in the assay on HeLa and in the assay on Hek293T was “inactive” each time. Besides, the Potency result in the assay with JEG-3, in the assay with SKOV3, in the assay on Tov-21-G, in the assay with Tov112D and with astro was “inactive” throughout. Also, the results for the activity, negative = cell killing in [1] (setting [4]), in [1] (setting [5]) and in [1] (setting [3]) were -7.24% (inactive), 4.85% (inactive) and 7.09% (inactive), respectively. For the same molecule, in assay [2], the max response was -3.83% (inactive) and 3.86% (inactive).

As for `COc1ccccc1OCCNCC(O)COc1cccc2[nH]c3ccccc3c12` (stereo unspecified), the Potency with MKL-2 is 16.8 µM (active); in assay [1] (tumour line A) it was 11.2 µM (active). The Potency entry with UISO, in the assay with WaGa, with C33A, in the assay on Es-2, in the assay with HeLa and with PA-1 was “inactive” in each case. In addition, the Potency entry in the assay on SKOV3, in the assay on Tov-21-G and with Tov112D was “inactive” in each case. Further, the activity, negative = cell killing in assay [1] (setting [3]) is 3.12% (inactive).

For `CC[C@@]1(O)C(=O)OCc2c1cc1n(c2=O)Cc2cc3c(CN(C)C)c(O)ccc3nc2-1`, the Potency in the assay on MKL-2 is 4.2 nM (active) and 13.2 nM (active); in the assay on UISO it was 237 nM (active) and 46.9 nM (active); in the assay with WaGa it was 3.8 nM (active) and 26.4 nM (active); with C33A it was 2.51 µM (active) and 7.08 µM (active); in the assay with CASKI, 1.26 µM (active) and 4.47 µM (active); in the assay with Es-2, 2 µM (active). Also, the Potency in the assay on Hek293T is 8.91 µM (active); with PA-1, 447 nM (active) and 1.58 µM (active); in the assay on SKOV3, 14.1 µM (active); in the assay with Tov-21-G, 31.6 µM (active); in the assay on Tov112D it was 316 nM (active) and 1.41 µM (active); in assay [1] (tumour line A) it was 0.891 µM (active). Also, the Potency in assay [1] (tumour line D) was 3.55 µM (active). For the same molecule, the Potency result in the assay with HeLa is “inactive”. The activity, negative = cell killing in assay [1] (setting [3]) is -20.9% (inactive).

In the case of `O=c1[nH]cc(F)c(=O)[nH]1`, the Potency entry with MKL-2, in the assay with CAOV3, in the assay on CASKI, in the assay on Es-2, in the assay with HeLa and in the assay with Hek293T was “inactive” in each case. Also, the Potency result with OV90, with SKOV3 and in the assay with Tov112D was “inactive” throughout. Besides, in the assay with WaGa, the Potency was 10.5 µM (active). For the same molecule, the activity, negative = cell killing was -26.1% (inactive) in assay [1] (setting [4]), -11.3% (inactive) in assay [1] (setting [6]) and -29.9% (inactive) in assay [1] (setting [3]).

Regarding `COc1ccc2c(c1)c(CC(=O)O)c(C)n2C(=O)c1ccc(Cl)cc1`, the Potency result in the assay with MKL-2, in the assay on UISO, in the assay on WaGa, in the assay with C33A, with CASKI and in the assay with Es-2 was “inactive” in each case. In addition, the Potency result in the assay with HeLa, in the assay on Hek293T, with JEG-3, in the assay on PA-1, in the assay on SKOV3 and in the assay on Tov-21-G was “inactive” throughout. In addition, the Potency result in the assay on Tov112D and in the assay on astro was “inactive” in each case. Further, the activity, negative = cell killing is -14.6% (inactive) in assay [1] (setting [4]), -6.82% (inactive) in [1] (setting [5]), -26.1% (inactive) in assay [1] (setting [6]) and -12.3% (inactive) in assay [1] (setting [3]). Also, in assay [2], the max response was -2.59% (inactive) and -3.57% (inactive).

For the molecule `NC(CO)C(=O)NNCc1ccc(O)c(O)c1O` (stereo unspecified), the Potency entry in the assay on CASKI, in the assay with Es-2, in the assay on HeLa, in the assay on Hek293T, in the assay with JEG-3 and in the assay with OV90 was “inactive” each time. For the same molecule, the Potency entry with Tov-21-G and with Tov112D was “inactive” each time. The activity, negative = cell killing in assay [1] (setting [4]) is -5.28% (inactive); in assay [1] (setting [5]), -22% (inactive); in assay [1] (setting [6]) it was -18.9% (inactive); in assay [1] (setting [3]) it was 12.3% (inactive).

For `CN(C)CCCN1c2ccccc2CCc2ccc(Cl)cc21`, the Potency in the assay on MKL-2 is 18.7 µM (active); in the assay with WaGa, 18.7 µM (active); in assay [1] (tumour line A) it was 5.01 µM (active); in assay [1] (tumour line B) it was 20 µM (active); in assay [1] (tumour line D) it was 12.6 µM (active). In addition, the Potency result in the assay with C33A, with HeLa, in the assay with JEG-3, in the assay on PA-1 and with Tov-21-G was “inactive” throughout. The activity, negative = cell killing in assay [1] (setting [3]) is -8.66% (inactive).

`O=C(Nc1ccc([N+](=O)[O-])cc1Cl)c1cc(Cl)ccc1O`: the Potency in the assay on UISO is 3.26 µM (active); with WaGa, 4.61 µM (active); in the assay with C33A it was 2.51 µM (active); in the assay on CASKI, 6.31 µM (active); with Es-2, 2.51 µM (active); with HeLa, 1.26 µM (active). The Potency with Hek293T is 1.78 µM (active); with JEG-3, 2.82 µM (active); in the assay on PA-1 it was 2 µM (active); in the assay on SKOV3 it was 3.98 µM (active); in the assay with Tov-21-G, 3.55 µM (active); in the assay on Tov112D, 2 µM (active). Moreover, in the assay on OV90, the Potency result was “inactive”. Besides, the max response in assay [2] is -12.4% (inactive).
